The whole screen tested about 310,000 compounds, of which about 14,000 (4.5%) showed an effect of 50% or more. The effect is printed as a negative number. This excerpt belongs to a sample that is enriched for strong results.
Target: human ether-à-go-go-related gene (hERG) potassium channel (human, UniProt Q12809)
Assay: primary screen, population patch clamp on CHO cells stably expressing hERG; higher = less effect of the substance
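Also: peak tail current of the secondary pulse compared with the same well before compound.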

human ether-à-go-go-related gene (hERG) potassium channel, sequence (Q12809 whole entry, looked up): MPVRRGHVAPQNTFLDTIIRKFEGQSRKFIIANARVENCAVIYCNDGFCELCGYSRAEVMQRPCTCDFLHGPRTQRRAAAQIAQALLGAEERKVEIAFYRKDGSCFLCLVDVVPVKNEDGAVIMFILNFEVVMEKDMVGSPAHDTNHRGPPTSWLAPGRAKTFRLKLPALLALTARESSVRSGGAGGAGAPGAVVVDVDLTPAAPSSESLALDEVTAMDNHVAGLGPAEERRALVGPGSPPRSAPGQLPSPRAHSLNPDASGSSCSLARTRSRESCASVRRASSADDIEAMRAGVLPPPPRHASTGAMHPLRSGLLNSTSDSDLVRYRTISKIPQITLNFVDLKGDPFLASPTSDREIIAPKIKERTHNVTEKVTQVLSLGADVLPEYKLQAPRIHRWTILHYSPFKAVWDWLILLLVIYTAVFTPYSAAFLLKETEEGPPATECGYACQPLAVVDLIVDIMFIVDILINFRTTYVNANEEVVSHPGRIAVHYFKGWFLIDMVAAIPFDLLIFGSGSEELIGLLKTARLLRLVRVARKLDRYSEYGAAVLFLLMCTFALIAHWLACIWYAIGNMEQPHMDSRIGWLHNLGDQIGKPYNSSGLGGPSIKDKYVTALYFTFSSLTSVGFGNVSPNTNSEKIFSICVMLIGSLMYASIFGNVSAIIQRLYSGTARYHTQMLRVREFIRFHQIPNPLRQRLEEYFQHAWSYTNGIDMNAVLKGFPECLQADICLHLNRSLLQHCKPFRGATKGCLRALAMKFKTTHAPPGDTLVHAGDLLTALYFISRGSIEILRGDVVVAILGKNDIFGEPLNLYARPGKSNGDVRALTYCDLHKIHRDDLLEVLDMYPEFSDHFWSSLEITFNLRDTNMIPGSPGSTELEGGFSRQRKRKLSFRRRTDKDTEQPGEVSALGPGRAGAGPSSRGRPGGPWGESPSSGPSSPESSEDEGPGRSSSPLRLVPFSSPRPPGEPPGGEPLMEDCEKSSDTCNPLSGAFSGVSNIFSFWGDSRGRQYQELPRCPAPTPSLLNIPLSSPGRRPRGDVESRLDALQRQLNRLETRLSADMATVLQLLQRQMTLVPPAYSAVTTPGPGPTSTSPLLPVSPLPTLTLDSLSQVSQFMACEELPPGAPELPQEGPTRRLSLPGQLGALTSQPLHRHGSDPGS

Row | SMILES | hERG current change (%, negative = inhibition) at 10uM [%]
1 | COc1ccc(F)c(CN2CCN(CCc3ccccc3)C(CCO)C2)c1 (stereo not drawn) | -55.9
2 | O=C(Cc1ccc(-c2ccccc2)cc1)NCCN1CCOCC1 | 0.566
3 | O=C(c1ccco1)N1N=C(c2ccco2)CC1c1ccc(Cl)cc1Cl (stereo not drawn) | 11.9
4 | Cc1ccc(C(=O)NCC(=O)NCC(=O)OCC(=O)c2ccc(Br)cc2)cc1 | 7.3
5 | O=C(Cc1ccsc1)NNC(=O)c1ccc(F)cc1 | -18.8
6 | COc1cc(CNc2cccc(C(=O)O)c2)cc(Br)c1OCC(=O)NC(C)(C)C | 2.52
7 | Cc1nnc2n1N=C(c1ccc(F)cc1F)CS2 | -3.32
8 | CN(C(=O)COC(=O)c1ccccc1Nc1ccccc1)C1CCS(=O)(=O)C1 (stereo not drawn) | -41.4
9 | Cc1nn2c(C(F)(F)F)c3c(nc2c1-c1ccccc1)CCC3 | 19.1
10 | c1ccc(-c2nc3nc4ccccc4nc3n2Cc2ccco2)cc1 | -61.2
11 | CCOC(=O)c1cc(NC(=O)CNCC(c2ccccc2)N(C)C)cc(C(=O)OCC)c1.O=C(O)C(=O)O (stereo not drawn) | -57.7
12 | O=C(NCCN1CCOCC1)c1cc(-c2ccc(Br)cc2)on1 | -22
13 | O=C(CN1C(=O)c2ccccc2C1=O)N1CCN(c2nnc(-c3ccccc3)c3ccccc23)CC1 | 5.5
14 | Cc1ccc(OCCn2c(C)nc3ccccc32)cc1 | 3.94
15 | CCOc1cc(/C=N/O)cc(Br)c1OCC(=O)NCc1ccccc1 | 1.7
16 | O=C(NC(=S)Nc1ccccc1N1CCCC1)c1cccs1 | 7.27
17 | COc1cc(S(=O)(=O)NCC2CCCO2)c(OC)cc1Cl (stereo not drawn) | 10.6
18 | Cc1cccc(Cl)c1NC(=O)N1CCCN(c2nc3ccc(Cl)cc3s2)CC1 | -20.6
19 | O=C(Nc1cccc(F)c1)N1CC=C(c2ccc(Cl)cc2)CC1 | -13.8
20 | O=C(O)C(=O)O.O=C(c1ccccc1F)N1CCN(C2CCC(c3ccccc3)CC2)CC1 (stereo not drawn) | -60.5
21 | Cc1ccc(CSCCNC(=O)c2ccc(C)cc2)cc1 | 19.1
22 | O=C(O)CNc1ncccc1[N+](=O)[O-] | -86.1
23 | CCc1ccccc1NC(=O)N1CCCC(CCC(=O)N(C)CCc2ccccn2)C1 (stereo not drawn) | 13.1

Row | SMILES | hERG current change (%, negative = inhibition) at 10uM [%]
24 | CN1CCN(Cc2cc(=O)oc3ccc(Cl)cc23)CC1 | -16.7
25 | COc1ccc2[nH]c(=O)c(CN(c3ccc(C)c(C)c3)S(C)(=O)=O)cc2c1 | 12.9
26 | Cc1ccc(C(=O)Nc2cc(S(=O)(=O)N3CCOCC3)ccc2N2CCCC2)cc1 | -8.42
27 | CCc1cc2c(NCCC(=O)O)nc(C)nc2s1 | 24.2
28 | Cc1cccn2c(=O)c3cc(C(=O)NC4CCCC4)c(=N)n(Cc4ccc(F)cc4)c3nc12 | -68.2
29 | O=c1c2ccccc2nc(SCc2ccc([N+](=O)[O-])cc2)n1CCCO | -57.9
30 | CC(=O)Nc1ccc(S(=O)(=O)NCc2ccccn2)cc1 | 9.6
31 | COc1ccccc1CNS(=O)(=O)c1c(C)nc2scc(C)n2c1=O | -8.78
32 | CCCCCn1c(=O)[nH]c2cc(C(=O)NCCN3CCCCC3C)ccc2c1=O (stereo not drawn) | -15.9
33 | CN(C)CCNC(=O)CNC(=S)N(CCCN1CCOCC1)Cc1cccs1 | 12.1
34 | CN(CC(=O)N1CCc2[nH]c3ccc(F)cc3c2C1)CC1OCCO1 | 5.81
35 | O=C(c1cc([N+](=O)[O-])ccc1Cl)N1CCN(Cc2ccccc2)CC1 | 4.75
36 | Fc1ccccc1C1c2[nH]c3ccccc3c2CCN1Cc1cccn1-c1ncccn1 (stereo not drawn) | -50.6
37 | Cc1ccc(CNC(=O)CSc2nc(C)cs2)cc1 | 15.4
38 | O=C(CSc1nc2ccccc2c(=O)n1Cc1ccc(F)cc1)NCc1cccs1 | -14
39 | COc1ccc(-n2cnnc2SCC(=O)N2CCN(c3ccccc3)CC2)cc1 | -36.2
40 | CC(C)(C)c1ccc(OCCCCCCN2CCNCC2)cc1 | -0.393
41 | N#CCCN(CCC#N)C(=O)C1c2ccccc2Oc2ccccc21 | 14.4
42 | O=C(Nc1cccc(-c2cccc(F)c2)c1)C1CCN(Cc2ccco2)CC1 | -67.5
43 | [Br-].c1ccc(Cn2c(-c3ccccc3)c[n+]3c2SCCC3)cc1 | -70.9
44 | OCCC1CN(Cc2ccon2)CCN1Cc1ccccc1 (stereo not drawn) | 9.42
45 | c1ccc(C2(c3ccccc3)OCC(Cn3cncn3)O2)cc1 (stereo not drawn) | -0.819
46 | O=C(c1cccc([N+](=O)[O-])c1)N1CCOCC1 | 11.7

Row | SMILES | hERG current change (%, negative = inhibition) at 10uM [%]
47 | O=c1oc(-c2ccccc2NS(=O)(=O)c2ccc3ccccc3c2)nc2ccccc12 | 22.9
48 | COc1ccc(Cn2c(-c3ccc(OC)cc3)nc3ccccc32)cc1 | -36.9
49 | Nc1c2c(nc3ccc(Br)cc13)N(C1CCCCC1)CC2.O=C(O)C(=O)O | -70.1
50 | Clc1ccc(-c2nnc3sc(Cc4cccs4)nn23)cc1 | 4.77
51 | CN1CCc2c(sc(NC(=O)Cc3ccccc3)c2C(N)=O)C1.Cl | -16.2
52 | CCCn1c(Nc2cccc(OC)c2)nc2ccccc21 | 14.8
53 | Cc1cccc(NC(=O)[C@@H](CC(C)C)NC(=O)[C@@H]2Cc3ccccc3CN2)c1 | -40.7
54 | CN(Cc1ccccc1)C(=O)C1CCCN(Cc2cccc(Cl)c2)C1.O=C(O)C(=O)O (stereo not drawn) | -23.5
55 | Cc1cccc(-c2nc(CN3CCCC(C(=O)NC4CCCCCC4)C3)c(C)o2)c1 (stereo not drawn) | -69.8
56 | COc1cc2c(cc1OC)CN(C(C)C(=O)N1CCc3ccccc31)CC2 (stereo not drawn) | -14
57 | COC(=O)C[C@H]1c2cc(C(F)(F)F)ccc2S(=O)(=O)N1c1ccc(N(C)C)cc1 | -20.9
58 | CC1CCN(c2nc3ccc(C(=O)NCCCN4CCCCC4)cc3s2)CC1 | -50
59 | COc1cccc(NC(=O)CCCN2C(=O)C3CC=CCC3C2=O)c1 (stereo not drawn) | -2.79
60 | CC1CCN(C(=O)COC(=O)CCc2c[nH]c3ccccc23)CC1 | 9.1
61 | CCN(CC)CCNC(=O)c1cc(-c2ccc(Br)s2)nc2ccccc12 | -9.2
62 | COc1cccc(C2(C)NC(=O)N(CC(=O)c3cc(C)n(C4CC4)c3C)C2=O)c1 (stereo not drawn) | -35.8
63 | CCc1nnc(NC(=O)CSc2ncc(-c3ccccc3)[nH]2)s1 | 2.52
64 | Cc1ccccc1Nc1nc(N)nc(CCl)n1 | 10.5
65 | COc1ccc(C2c3c(ncn(CCN4CCOCC4)c3=N)Oc3ccc4ccccc4c32)cc1 (stereo not drawn) | -47.2
66 | CC1=CC(=C2C(=O)NC(=S)NC2=O)C=C(C(F)(F)F)N1CCc1ccccc1 | 12.9
67 | CCc1ccc(C2=NN(CCC(=O)N3CCC4(CC3)OCCO4)C(=O)CC2)cc1 | -10.3
68 | Cl.N=c1sccn1CC(=O)Nc1cc(Cl)ccc1Oc1ccccc1 | -75.2
69 | Cc1cc(NC(=O)CSc2nc(=O)n(CCN(C)C)c3c2CCCC3)no1 | -6.91

Row | SMILES | hERG current change (%, negative = inhibition) at 10uM [%]
70 | O=C(NC(Cc1c[nH]c2ccccc12)C(=O)OCC(=O)c1cccc2ccccc12)c1cccs1 (stereo not drawn) | 0.359
71 | COCCCNCCCOc1ccc(C)cc1Br.O=C(O)C(=O)O | -30.7
72 | CCCC1CCC(=C(C#N)C(N)=O)CC1 (stereo not drawn) | -32.8
73 | O=C(CC1Sc2ccccc2NC1=O)OCc1cc(=O)oc2cc(O)ccc12 (stereo not drawn) | -51.7
74 | CC1(C)Cc2cccc(OCC(=O)N3CCN(c4ccccc4F)CC3)c2O1 | -22.4
75 | COCCNC(=O)C1CC(c2ccc([N+](=O)[O-])cc2)=NO1 (stereo not drawn) | -0.798
76 | Cc1cccc(Cn2c(N(C)Cc3ccccc3)nc3c2c(=O)[nH]c(=O)n3C)c1 | -9.99
77 | Cc1ccccc1-n1c(SCC(=O)NCc2cccs2)nc2ccccc2c1=O | -17.4
78 | Cc1ccc(Cl)cc1N1CCN(CCN)CC1 | -0.374
79 | O=C(NN1CC(C(=O)OCc2ccc(Br)cc2)CC1=O)c1ccccc1 (stereo not drawn) | -21.2
80 | CC(C)=CCCC(C)CN(C)CCc1ccccn1 (stereo not drawn) | -65.4
81 | CCN(c1ccc(OC)cc1)S(=O)(=O)c1nnc(NC(=O)C2CCCCC2)s1 | 12.2
82 | O=C(c1ccccc1)N(Cc1ccc2c(c1)OCO2)Cc1nc2ccccc2c(=O)[nH]1 | -15.4
83 | CC1CCN(CC(=O)Nc2cccc(C(=O)Nc3cccc(C(F)(F)F)c3)c2)CC1 | -37.3
84 | Cc1[nH]c2ccccc2c1/C=N/NC(=O)c1cccc(S(=O)(=O)Nc2cccc(C(F)(F)F)c2)c1 | 18.6
85 | CC(=O)c1ccc(NC(=O)COC(=O)c2ccccc2Sc2ccccc2C#N)cc1 | 18
86 | O=C(c1ccc(F)cc1)N1CCC(N2CCCCCC2)CC1 | -26
87 | O=C(O)c1ccccc1C(=O)NCCCCCCNC(=O)c1ccccc1C(=O)O | 7.63
88 | COc1ccc(N2CCN(C(CNC(=O)C(=O)NC3CC3)c3ccco3)CC2)cc1 (stereo not drawn) | 13.6
89 | C=CCOc1ccc2oc(=O)cc(C)c2c1 | -1.62
90 | COc1ccccc1-c1nc(S(=O)(=O)c2ccccc2)c(N2CCCCC2)o1 | 14.4
